The results in this text go back to PubChem BioAssay (NCATS).

Records with an inconclusive call do not appear. Where a call stands in place of a potency, no number is given. Calls of active or inactive are those of the source. The call rests on the fitted dose curve; in most records, active means well fitted inhibition curve with a large enough effect; inconclusive means small, poorly fitted or top-dose-only effect; inactive means no such curve, though single readings can be large or run the other way.

The assay has as its target Retinaldehyde dehydrogenase 3 (Homo sapiens) (UniProt P47895). As to the kind of experiment: qHTS for Inhibitors of the Aldehyde Dehydrogenase Family (ALDH1A3) Primary screen (AID 2061315). Particulars: ALDH inhibition qHTS; series mostly up to 56 µM. In general terms: In qHTS, concentration-response curves come from the screen itself.
As for `O=C(N[C@H]1CCN(C(=O)c2cc(C(F)(F)F)cc(C(F)(F)F)c2)[C@H](Cc2ccc(Cl)cc2)C1)c1ccnc2ccccc12`, the Potency entry was “inactive”. Under `COc1ccccc1-c1ccc(=O)n(CC(=O)NCCc2ccccc2)n1` stands “inactive”; under `O=C(Cn1nc(-c2ccc(OC(F)(F)F)cc2)ccc1=O)NCCc1ccccc1`, “inactive”; under `Fc1cc(Nc2nc(-c3ccncc3)nc3ccccc23)ccc1-c1cccc(C(F)(F)F)c1`, “inactive”. Under `Cc1cc(N[S+](=O)([O-])c2ccc(NC(=O)Cc3ccc4c(c3)CCO4)cc2)no1` stands “inactive”.

On to `CCOC(=O)CC(=O)Nc1ncnc2c1C(c1ccccc1)c1c(ccc3ccccc13)O2` (stereo not given), for which the Potency result is “inactive”. Under `COc1ccc(C2Nc3ccccc3C(=O)N2Cc2cccc(OC)c2OC)cc1COc1c(C)cc(NC(C)=O)cc1C` (stereo not given) stands “inactive”. `O=C(N[C@H]1CCCc2c1cnn2-c1ccc(F)cc1F)c1ccccn1`: the Potency result was “inactive”. Regarding `O=C(OCC#CCSc1nnc(-c2ccc3ccccc3c2)o1)c1ccsc1`, the Potency result is “inactive”. The entry for `Cc1cccc(CNc2ccnc(-c3ccc(F)cc3F)n2)c1` is “inactive”; for `O=C(Cc1ccc2ccccc2c1)Nc1ccc(S(=O)(=O)Nc2nccs2)cc1` it is “inactive”. Under `FC(F)(F)c1cc(-c2ccc(CNc3nc(-c4ccccc4C(F)(F)F)nc4ccccc34)cc2)ccc1Cl` stands “inactive”; under `CCOc1ccc(CCNC(=O)c2ccc3ccccc3n2)cc1OCC`, “inactive”. The entry for `Cc1ccc(OCCn2c(CCNC(=O)c3cccc4cc[nH]c34)nc3ccccc32)cc1` is “inactive”; for `O=S1(=O)N=C(Oc2ccccc2C(F)(F)F)c2ccccc21` it is “inactive”. On to `Cc1ccc(-c2cc(C(=O)Nc3ccc(-n4cncn4)cc3)c3ccccc3n2)cc1C`, for which the Potency result was “inactive”. The entry for `Cc1ccc(C(=O)[C@H]2CC[C@@H](C(=O)Nc3ccc(S(=O)(=O)Nc4nccs4)cc3)C2)cc1C` is “inactive”.

On to `OC[C@H]1O[C@@H](O[C@H]2[C@H](OCCc3ccccc3)O[C@H](CO)[C@@H](O)[C@@H]2O)[C@H](O)[C@@H](O)[C@@H]1O`, for which the Potency result is “inactive”. Under `FC(F)(F)c1ccccc1-c1nc(NCC#Cc2cccnc2)c2ccccc2n1` stands “inactive”; under `CCNc1nc(C#N)nc2c1ncn2-c1cc(F)cc(F)c1`, “inactive”; under `N=c1c2c(ncn1-c1ccccc1)Oc1ccc3ccccc3c1C2c1ccc2c(c1)OCO2` (stereo not given), “inactive”. The entry for `Cc1nc(-c2ccccc2)oc1-c1ccc2ncnc(NCCc3cnc[nH]3)c2c1` is “inactive”.

`Cc1ccc(NS(=O)(=O)c2ccc3c(c2)N(C)CCO3)cc1C`: the Potency entry was “inactive”.

As to `NC(=O)C1CCN(c2nnc(-c3ccc4c(c3)OCCCO4)s2)CC1`, the Potency result was “inactive”. Under `CN1CCN(c2cccc(Nc3nn4c(=O)c5ccccc5nc4s3)c2)CC1` stands “inactive”; under `COC(=O)c1ccccc1NC(=O)c1ccc(F)cc1`, “inactive”. The entry for `Cn1c2cc(Br)sc2c2cnn(Cc3ccccc3F)c(=O)c21` is “inactive”; for `O=C(Nc1ccc(S(=O)(=O)Nc2nccs2)cc1)c1ccnc2ccccc12` it is “inactive”. As to `Cc1nc(N2CCOCC2)c2nc(-c3ccccc3)n(CCN3CCCCC3)c2n1`, the Potency result was “inactive”. The entry for `Cc1cc(C)nc(NC(=S)N2CCN(c3ccc(Cl)cc3S(C)(=O)=O)CC2)c1` is “inactive”; for `CN(C)c1cnc2c(O)cccc2c1` it is “inactive”; for `O=[S+]([O-])(c1ccc2c(c1)OCCO2)N1CCN([S+](=O)([O-])c2c(F)cc(O)cc2F)CC1` it is “inactive”. For `Cc1cccc(-n2cnc3cc(C(=O)N4CCOCC4)ccc32)c1`, the Potency result is “inactive”. The entry for `Cc1nc2ccccn2c1C(O)(c1ccccc1)c1ccccc1` is “inactive”; for `Cc1ccc(-c2ccc(=O)n(CCNC(C)c3ccco3)n2)cc1` (stereo not given) it is “inactive”; for `Cc1cc(F)ccc1S(=O)(=O)Nc1cnccc1C(=O)Nc1nc(-c2ccccc2)cs1` it is “inactive”. Consider `COc1c/c(=C2\C=c3ccccc3=N2)[nH]/c1=C\c1[nH]c(C)cc1C`, for which the Potency result is “inactive”. Under `N#CN/C(=N\c1nnc(-c2ccncc2)s1)Nc1ccc(F)c(C(F)(F)F)c1` stands “inactive”; under `Cc1c(P(=S)(c2ccccc2)c2ccccc2)c2ccccc2n1C(=O)Cc1ccccc1`, “inactive”. The entry for `O=C1CCCC2=C1C(c1[nH]ncc1Cl)NC(=NCc1ccoc1)N2` (stereo not given) is “inactive”.
